The values that follow come from PubChem BioAssay (NCI).

Where “and” joins values, the source holds several entries; their conditions need not be identical. Equal entries are not always repeated. About 83,000 compounds went through this panel and 20% of them were active in at least one assay; those are over-represented in the sample as a whole.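 Plates (96-well) were seeded with cells, treated with compound at one concentration, and incubated for 48 hours before percent growth was determined.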 Values without a mark were called inactive. Calls of active or inactive are those of the source. How the source made its calls: active means growth percent below 10; inactive means the rest.

The subject of the assay is MDA-MB-468 breast. The assay is described as follows: NCI-60 one-dose screen, 48 h (100 = growth as untreated, 0 = no growth, -100 = all killed). Particulars: 10 µM unless noted.
As for `CCN(CC)C(=S)SSC(=S)N(CC)CC`, the growth was 77.7% and 111%.

On to `CNCCNc1nc2ccccc2c2c(=O)c3cc(OC)ccc3sc12`, for which the growth is 44.7%.

Take `COc1cc(OC)c(S(=O)(=O)NNC(=O)c2ccncc2)cc1C(=O)/C=C/c1ccc(C)cc1`: the growth was 38.3%.

On to `COc1ccc(C(O)c2cc3c(N)c(C(=O)Nc4ccccc4)sc3nc2C)cc1` (stereo not given), for which the growth is 9.92% (active).

Take `C=C(C)[C@@H]1CC[C@]2(C=NCCCNCCCCNCCCN)CC[C@]3(C)[C@H](CC[C@@H]4[C@@]5(C)CCCNC(C)(C)[C@@H]5CC[C@]43C)[C@@H]12`: the growth was 98.5%.

For the compound `COC(=O)[C@H](Cc1cn(C)cn1)NC(=O)[C@@H](NC(=O)Nc1cc(C(F)(F)F)cc(C(F)(F)F)c1)C(C)C`, the growth was -60.4% [100 µM] (active).

Turning to `COC(=O)CCC1=C(C)C(C)=N/C1=C\c1[nH]c(-c2ccc[nH]2)cc1OC`, the growth was 35%.

On to `COc1cc(/C(=C2/O[C@@H]([C@H]3COC(C)(C)O3)[C@H]3OC(C)(C)O[C@@H]23)c2ccc3ccccc3c2)cc(OC)c1OC`, for which the growth is 51.2%.

As for `COC(=O)CNc1nc(N(C)O)nc(N(C)O)n1`, the growth was 30.6%.

For `COc1ccc(C(=O)C2C(C#N)C(C#N)C3C=Cc4ccccc4N32)cc1` (stereo not given), the growth is 16.5%.

As for `S=CN1CCCCC1`, the growth was 93%.

In the case of `O=C1Nc2ccccc2/C1=C/C(=N/c1nnc(-c2ccccc2)s1)c1ccccc1`, the growth is 56%.

As for `COC(=O)/C=C1/SC(=Nc2ccc(F)cc2)N(CCc2c[nH]c3ccc(O)cc23)C1=O`, the growth is 36%.

On to `CC1(C)N=C(N)N=C(N)N1c1ccc(F)c(C(F)(F)F)c1`, for which the growth was 65.1%.

In the case of `Cc1c(Cl)ccc2c(C(=O)Cl)cc(-c3ccccc3)nc12`, the growth is 101%.

`Cc1ccc(S(=O)(=O)N2CCCC2CO)cc1` (stereo not given): the growth was 86.3%.

Turning to `COc1ccc2c(c1)C(C)Cc1c(N(C)C)ncnc1N2C` (stereo not given), the growth is 29.9%.

Turning to `CC1(C)CC[C@]2(C(=O)Nc3ccccn3)CC[C@]3(C)C(=CC[C@@H]4[C@@]5(C)C/C(=C/c6cccnc6)C(=O)C(C)(C)[C@@H]5CC[C@]43C)[C@H]2C1`, the growth was 17.2%.

`COc1ccc(-n2nc(C)c3c(Oc4ccc(NC(=O)Nc5c(Cl)cccc5Cl)cc4)ncnc32)cc1`: the growth was 107%.

As to `COCCCC/C(=N\OCCN)c1ccc(C(F)(F)F)cc1`, the growth was 101%.

`CC(=O)c1cc2c(N)c(C(=O)Nc3ccccc3)sc2nc1C`: the growth is 24.3%.

In the case of `N#C/C(=C1\SC(=O)CN1c1ccccc1)c1nc2ccccc2s1`, the growth was 115%.

Take `CCCc1c(C)c2sc(=O)[nH]c2[nH]c1=O`: the growth was 99.4%.

For the compound `CCCCC[C@H]1C/C=C2/C(=O)C=C[C@@H]2C/C=C\CCCC(=O)O1`, the growth was -50.6% (active).

For `Cc1ccc(-c2nnc(SCc3ccc(O)c4ncccc34)o2)cc1`, the growth was 14.4%.

For the compound `O=C1NC(=O)/C(=C/C=C/c2ccccc2)S1`, the growth was 63.3%.

For the compound `C=C(C)[C@H]1CC/C(C)=C/CC[C@]2(C)O[C@H]2CC/C(C=O)=C\C1O` (stereo not given in full), the growth is 126%.

`O=C(/C=C/c1c[nH]c2ccccc12)c1ccc(O)c(CN2CCN(c3ccc(F)cc3)CC2)c1`: the growth was 97.4%.

`Cc1nc(-c2cc3ccccc3oc2=O)ccc1C(=O)/C=C/c1ccc(N2CCOCC2)cc1`: the growth is 45.6%.

On to `C#CCOc1cccc(Nc2c(Cl)c(CCl)nc3ccc(Oc4ccccc4)cc23)c1`, for which the growth was 24.7%.

As for `COc1ccc(Cn2c(Br)c3c(c2Br)-c2nc(N)sc2CC3)cc1`, the growth was -5.61% (active).

In the case of `CC(=O)OCc1nc(C#N)c(N(C)C)o1`, the growth is 94.1%.

For the compound `COc1cc(C(=O)/C=C/c2c[nH]c3ccccc23)cc(OC)c1OC`, the growth was -5.45% (active).

Turning to `CC(C)(C)n1cc(-c2ccnc(NCCCNS(=O)(=O)c3ccc(F)cc3)c2)c(-c2cccc(F)c2)n1`, the growth was 53.2%.

For `COc1cccc(/C=N/NC(=S)NC2CC3CCC2C3)c1O` (stereo not given), the growth is 68.2%.

On to `CCN1C(=O)N(CC)C2C1NN=c1s/c(=C3\C(=O)N(C(C)C)c4ccccc43)c(=O)n12` (stereo not given), for which the growth is 16.5%.

Consider `CC1(C)CC(=O)C2=C(C1)C(c1ccc(Cl)cc1)n1ncc(C#N)c1N2` (stereo not given), for which the growth is 105%.

`C#Cc1ccc(-n2c(/C=C/c3cc(OC)c(OC)c(OC)c3)nc3ncccc3c2=O)cc1`: the growth is 3.92% (active).

For `COc1cc(/C=C/c2cc(/C=C/c3ccc(O)c(OC)c3)n(-c3c(C)cccc3C)c(=O)n2)ccc1O`, the growth was -16.4% (active).

For `COc1cc(NC(N)=NCC(C)(C)COc2ccc(C(F)(F)F)cc2)cnc1C#N`, the growth was 19.6%.
